PRMT1 FP inh – PRMT1 methyltransferase inhibitors, primary screen, biochemical, fluorescence polarization; recombinant PRMT1, activity-based probe fluorescence polarization; inhibition, % at 2.79 µM; AID 652257, 2013; 370,000 tested, 1.3% active;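 active = inhibition above about 21% made by adding two undisclosed values, limit read from the data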
UHRF1 MBD2 ctr – UHRF1 methylated DNA binding inhibitors, primary screen, counter-screen for MBD2 inhibitor project, biochemical, TR-FRET, human UHRF1, single concentration; E3 ubiquitin-protein ligase UHRF1 (Homo sapiens), Q96T88; UHRF1 binding to methylated oligo; inhibition, % at 4.4 µM; 370,000 tested, 0.75% active; AID 687016, 2013; in the data active = inhibition above about 21%;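 also: UHRF1 SRA domain binding a hemimethylated CpG hairpin DNA probe; 0% = median of test compound wells and 100% = reference inhibitor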
Target sequence (Q96T88 whole entry, looked up, the tested form may be a part): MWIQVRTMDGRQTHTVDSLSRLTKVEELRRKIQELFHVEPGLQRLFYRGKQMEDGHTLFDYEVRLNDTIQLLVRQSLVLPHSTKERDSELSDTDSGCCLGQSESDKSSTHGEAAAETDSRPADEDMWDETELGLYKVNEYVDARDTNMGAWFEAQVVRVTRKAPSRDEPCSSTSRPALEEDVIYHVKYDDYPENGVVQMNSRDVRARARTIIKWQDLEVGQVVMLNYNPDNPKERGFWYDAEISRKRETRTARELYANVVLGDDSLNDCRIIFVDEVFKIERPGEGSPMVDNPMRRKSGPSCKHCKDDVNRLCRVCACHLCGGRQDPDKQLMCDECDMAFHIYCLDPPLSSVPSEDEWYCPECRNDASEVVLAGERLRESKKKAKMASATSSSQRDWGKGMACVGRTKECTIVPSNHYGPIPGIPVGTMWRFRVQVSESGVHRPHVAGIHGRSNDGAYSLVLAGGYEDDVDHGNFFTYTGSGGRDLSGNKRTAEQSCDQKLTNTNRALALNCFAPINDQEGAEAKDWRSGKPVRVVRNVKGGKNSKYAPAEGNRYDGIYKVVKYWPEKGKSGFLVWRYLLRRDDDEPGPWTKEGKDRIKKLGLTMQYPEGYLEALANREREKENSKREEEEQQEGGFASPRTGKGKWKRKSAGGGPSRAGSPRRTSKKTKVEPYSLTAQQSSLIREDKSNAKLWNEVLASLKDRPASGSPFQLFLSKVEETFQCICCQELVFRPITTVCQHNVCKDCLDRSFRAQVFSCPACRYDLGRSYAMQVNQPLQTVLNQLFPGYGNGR
MBD2 DNA inh – inhibitors of MBD2 binding to methylated DNA, primary screen, biochemical, TR-FRET, DNA-binding domain, human; MBD2 binding to methylated oligonucleotide; inhibition, % at 4.4 µM; 370,000 tested, 0.31% active; AID 686964, 2013; in the data active = inhibition above about 13%
PfGluPho inh – PfG6PD enzyme inhibitors, primary screen, biochemical, fluorescence intensity, uHTS; AID 504690, 2011; glucose-6-phosphate dehydrogenase-6-phosphogluconolactonase (Plasmodium falciparum 3D7); inhibition, % at 20 µM; 350,000 tested, 0.78% active; PfGluPho enzyme, NADPH resazurin-diaphorase fluorescence;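 active = inhibition reaching at least a set limit at 20 µM in the primary screen, cut at about 59% in these data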;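 also: 0% = DMSO wells with substrate and 100% = DMSO wells lacking glucose-6-phosphate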
PfM18AAP inh – PfM18AAP inhibitors, malaria aminopeptidase, primary screen, biochemical, QFRET, recombinant enzyme | M18 aspartyl aminopeptidase (Plasmodium falciparum 3D7) | H-Glu-NHMec fluorogenic cleavage | inhibition, % at 7.35 µM | 290,000 tested, 1.2% active | AID 1822, 2009;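 active = inhibition above the campaign mean inhibition over all tested compounds plus 3 SD, cut at about 28% in these data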;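 also: 0% = plate median of test compound wells and 100% = 2 mM ZnCl2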
Starred values were filed as active, the others as inactive. Hits are enriched below; roughly 3.3% of the tested compounds scored in any of these assays.

Results for Cc1ccc(-c2nc3ncccc3o2)cc1NC(=O)c1ccc([N+](=O)[O-])o1 ?
PfGluPho inh: 7; PfM18AAP inh: 2

Results for c1ccc2c(c1)-c1ccccc1C2N1CCOCC1 ?
PRMT1 FP inh: 24*; UHRF1 MBD2 ctr: -1; MBD2 DNA inh: -3; PfGluPho inh: -14

What do the screens show for `CC(C)C[C@H]1CN(CCCC[C@@H]2CNC(=O)C(=O)N2CC2CCCCC2)C(=O)C(=O)N1CCc1ccccc1`?
PRMT1 FP inh: -3; UHRF1 MBD2 ctr: 21*; MBD2 DNA inh: 4

Results for CC[C@H]1/C(=C/c2ccccc2)N2C(=O)C[C@H](c3ccccc3)N=C2N1C ?
PRMT1 FP inh: -5; UHRF1 MBD2 ctr: -3; MBD2 DNA inh: -7

Results for CCC(C)N(C(C)CC)S(=O)(=O)c1ccc2[nH]c(=O)oc2c1 (stereo not drawn) ?
PRMT1 FP inh: 5; UHRF1 MBD2 ctr: 2; MBD2 DNA inh: 7

How did O=C(/C=C/c1cccc(Cl)c1)c1ccc([N+](=O)[O-])o1 do in these assays?
PRMT1 FP inh: 17; UHRF1 MBD2 ctr: 0; MBD2 DNA inh: 2; PfGluPho inh: 97*

Results for C[C@H](O)[C@@H]1CN2CCc3c([nH]c4c(-c5ccccc5)cccc34)[C@@H]2C[C@@H]1N(C)C(=O)c1ccco1 ?
PRMT1 FP inh: 9; UHRF1 MBD2 ctr: -7; MBD2 DNA inh: -1

What do the screens show for `O=C(NCCCNC(=O)c1ccccc1)c1ccccc1`?
PRMT1 FP inh: -9; UHRF1 MBD2 ctr: 0; MBD2 DNA inh: -4; PfGluPho inh: -5

What do the screens show for `COc1ccc(/C=C/C(=O)c2ccc([N+](=O)[O-])o2)cc1OC`?
PRMT1 FP inh: 3; UHRF1 MBD2 ctr: 1; MBD2 DNA inh: 0; PfGluPho inh: 77*

What do the screens show for `CCn1c(SCC(=O)N/N=C/C=C\c2ccco2)nc2ccccc21`?
PRMT1 FP inh: 21*; UHRF1 MBD2 ctr: 0; MBD2 DNA inh: 6; PfGluPho inh: 48; PfM18AAP inh: 12

Results for O=c1ccc2c(-c3ccccc3)c3ccc(O)cc3oc-2c1 ?
PRMT1 FP inh: 90*; UHRF1 MBD2 ctr: -439; MBD2 DNA inh: -99; PfGluPho inh: -24; PfM18AAP inh: 27

Results for O=CN1CCN(C2CC(=O)N(c3ccc(Br)cc3)C2=O)CC1 (stereo not drawn) ?
PRMT1 FP inh: 3; UHRF1 MBD2 ctr: 2; MBD2 DNA inh: -2; PfGluPho inh: -18; PfM18AAP inh: -1

How did Nc1[nH]c(C(=O)c2ccccc2)c(-c2ccc(Br)cc2)c1C(=O)N1CCN(CCO)CC1 do in these assays?
PRMT1 FP inh: -1; UHRF1 MBD2 ctr: -1; MBD2 DNA inh: -1

Results for CC1=C(C)/C(=N\OS(=O)(=O)c2ccccc2)C=CC1=O ?
PfGluPho inh: 112*; PfM18AAP inh: -1

Results for Cc1ccc(/C=N/Nc2ccc3ccccc3n2)o1 ?
PRMT1 FP inh: -1; UHRF1 MBD2 ctr: -2; MBD2 DNA inh: -4; PfGluPho inh: 42; PfM18AAP inh: 14

Results for CCOC(=O)[C@]12CCCCC/C=C\1N(CCc1ccc(Cl)cc1)C(=O)[C@H]2CC(=O)NCc1ccc(C)o1 ?
PRMT1 FP inh: 7; UHRF1 MBD2 ctr: 4; MBD2 DNA inh: -4

What do the screens show for `Cn1c(=O)c(N)c2c3c(c(Br)ccc31)C(=O)c1ccccc1-2`?
PRMT1 FP inh: 180*; UHRF1 MBD2 ctr: -60; MBD2 DNA inh: -20; PfGluPho inh: -57; PfM18AAP inh: 18

How did CCOC(=O)C1=C(COC(=O)COc2cccc(C)c2C)NC(=O)NC1C (stereo not drawn) do in these assays?
PRMT1 FP inh: 0; UHRF1 MBD2 ctr: 7; MBD2 DNA inh: 5; PfGluPho inh: 15

How did C[C@@H]1CN([C@@H](C)CO)C(=O)c2cc(Br)cnc2O[C@H]1CN(C)C(=O)C1CCCCC1 do in these assays?
PRMT1 FP inh: -5; UHRF1 MBD2 ctr: -3; MBD2 DNA inh: -4; PfGluPho inh: -10

Results for O=c1/c(=C/c2ccccn2)sc2nc3ccccc3n12 ?
PRMT1 FP inh: 5; UHRF1 MBD2 ctr: 0; MBD2 DNA inh: 0; PfGluPho inh: 14; PfM18AAP inh: 36*

What do the screens show for `O=c1c2ccccc2nc2n1C(CSCc1ccc(Cl)cc1Cl)CS2` (stereo not drawn)?
PRMT1 FP inh: 5; UHRF1 MBD2 ctr: 22*; MBD2 DNA inh: 8; PfGluPho inh: 46; PfM18AAP inh: -2

Results for COCCCN1CCC2(CCC(c3ccccc3)CC2)C1=O (stereo not drawn) ?
PRMT1 FP inh: 0; UHRF1 MBD2 ctr: -4; MBD2 DNA inh: -10

How did O=C(NC1CCCCCC1)C(=S)NC1CCCCC1 do in these assays?
PRMT1 FP inh: -1; UHRF1 MBD2 ctr: -4; MBD2 DNA inh: -11; PfGluPho inh: 11; PfM18AAP inh: 30*

Results for COC(=O)C1=C(C)N(Cc2ccc(Br)cc2)C(=S)NC1c1ccccc1 (stereo not drawn) ?
PRMT1 FP inh: 10; UHRF1 MBD2 ctr: 0; MBD2 DNA inh: 2

Results for COc1ccc(CC(=O)N2CCN(S(=O)(=O)c3cc(Cl)ccc3Cl)CC2)cc1 ?
PRMT1 FP inh: -2; UHRF1 MBD2 ctr: -3; MBD2 DNA inh: -2; PfGluPho inh: -18

What do the screens show for `COc1cc2c(c(OC)c1OC)-c1ccc(NC(=O)c3ccc(F)cc3)c(=O)cc1[C@@H](NC(C)=O)CC2`?
PRMT1 FP inh: 0; UHRF1 MBD2 ctr: 21*; MBD2 DNA inh: 8; PfGluPho inh: 27; PfM18AAP inh: 15

What do the screens show for `O=C(CC1CCCC1)N1CC[C@H]2[C@H](CCCN2Cc2ccccc2)C1`?
PRMT1 FP inh: -2; UHRF1 MBD2 ctr: 1; MBD2 DNA inh: 0

What do the screens show for `CCN1CCC(O)(/C=C/c2ccc(C(C)C)cc2)C(C(=O)/C=C/c2ccc(C(C)C)cc2)C1` (stereo not drawn)?
PRMT1 FP inh: 24*; UHRF1 MBD2 ctr: -1; MBD2 DNA inh: -2; PfGluPho inh: 39

How did Nc1nc(=S)c2ncn(C3CCCCC3)c2[nH]1 do in these assays?
PRMT1 FP inh: 4; UHRF1 MBD2 ctr: -1; MBD2 DNA inh: -3; PfGluPho inh: 49

How did CCSc1nc2[nH]ncc2c(=O)[nH]1 do in these assays?
PRMT1 FP inh: 0; UHRF1 MBD2 ctr: 0; MBD2 DNA inh: -1; PfGluPho inh: 0; PfM18AAP inh: 17

Results for CC(C)CCN1C(=O)c2cccc3c(N)ccc(c23)C1=O ?
PRMT1 FP inh: 158*; UHRF1 MBD2 ctr: -36; MBD2 DNA inh: -7; PfGluPho inh: 11

Screening data as filed in PubChem BioAssay.
